# Rows were chosen to be rich in hits. Some 17% of all compounds tested hit in one or more screens of this group.
# ClpP mod: qHTS Assay for Activators of ClpP; purified B. subtilis ClpP, FRET peptide cleavage, 20 min; Potency, µM (titrated, usually from 57.5 µM); AID 651965, 2013; 340,000 compounds, 1.9% hits; active means well fitted falling curve with a large enough effect; inconclusive means small, poorly fitted or top-dose-only effect; inactive means no such curve, though single readings can be large or run the other way; further: the source files actives as falling curves though it sought activators and does not explain the sign; nearly all actives have a fitted effect of over 65% in size
#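 ClpP 10 microg/mL final, pH 8 Tris/KCl buffer with BSA, glycerol, Tween-20; compound pinned in; FRET-FV substrate; RT 20 min; Ex320/Em430; ΔFRET vs ADEP 5.8 microM, DMSO, no enzyme.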
# TDP1 inh: TDP1 (human) enzyme inhibition; Q9NUW8; recombinant TDP1, AlphaScreen DNA substrate cleavage; Potency, µM (titrated, usually from 130 µM), hits mostly inhibitors; 350,000 compounds, 0.28% hits; AID 485290; further: nearly all actives have a fitted effect of over 40% in size
# Target sequence (Q9NUW8 whole entry, looked up): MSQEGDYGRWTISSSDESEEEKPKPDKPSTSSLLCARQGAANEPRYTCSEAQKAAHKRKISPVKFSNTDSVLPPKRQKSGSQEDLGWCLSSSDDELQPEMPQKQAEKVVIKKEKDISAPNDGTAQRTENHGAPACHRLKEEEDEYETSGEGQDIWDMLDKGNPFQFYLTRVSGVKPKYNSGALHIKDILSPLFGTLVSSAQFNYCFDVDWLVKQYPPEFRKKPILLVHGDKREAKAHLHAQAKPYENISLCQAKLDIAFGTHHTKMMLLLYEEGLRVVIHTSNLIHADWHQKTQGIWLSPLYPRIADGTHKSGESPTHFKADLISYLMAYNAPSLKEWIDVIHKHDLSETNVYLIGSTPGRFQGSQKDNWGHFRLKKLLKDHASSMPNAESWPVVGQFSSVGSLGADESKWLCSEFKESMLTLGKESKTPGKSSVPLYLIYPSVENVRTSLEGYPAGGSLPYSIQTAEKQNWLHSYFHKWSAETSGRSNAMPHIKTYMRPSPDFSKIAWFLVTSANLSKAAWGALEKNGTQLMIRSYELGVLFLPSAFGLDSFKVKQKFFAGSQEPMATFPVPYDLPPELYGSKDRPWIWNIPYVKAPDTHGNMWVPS
#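 Recombinant E. coli-expressed Tdp1 (1 nM) preincubated with compound 15 min at RT, then 5'-biotin/3'-phosphotyrosine-FITC DNA substrate (15 nM) added for 5 min. AlphaScreen beads (10 ug/ml) added, 10 min RT; tyrosine-FITC cleavage read as signal loss.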
# DT40 TDP1 CPT: growth inhibition of DT40 Tdp1-/-;hTDP1 cells with camptothecin (screen for TDP1 inhibitors). Potency, µM (series often up to 46.2 µM), hits mostly inhibitors. chicken DT40 Tdp1-/-;hTDP1 cells + 20 nM CPT, ATP luminescence, 48 h. 420,000 compounds, 12% hits; further: nearly all actives have a fitted effect of over 55% in size
#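 Cell growth measured by CellTiter-Glo luminescence after a minimum 48 h, 37 C compound exposure with 20 nM CPT in Tdp1-knockout DT40 cells stably expressing hTDP1, seeded 400/well; qHTS titration format.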
# DT40 TDP1 no CPT: qHTS for Inhibitors of human tyrosyl-DNA phosphodiesterase 1 (TDP1): qHTS in cells in absence of CPT | Potency, µM (series often up to 46.2 µM), most hits filed as inhibitors | AID 686978, 2013 | 420,000 compounds, 15% hits | DT40 Tdp1-/- hTDP1 cells, no CPT, ATP luminescence, 48 h; further: nearly all actives have a fitted effect of over 55% in size
#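 Readout: luminescence from CellTiter-Glo after 30 min in the dark at RT. Cells: DT40 Tdp1-/- with stable hTDP1, 400/well. Exposure: compounds alone, ≥48 hr, 37 °C.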
# A number is an active result; . = inactive; ? = inconclusive; / = no result shown; [ ] = another dose, or the depositor's remark. Unless noted, the call rests on the fitted dose curve; in most records, active means well fitted curve in the direction sought with a large enough effect; inconclusive means small, poorly fitted or top-dose-only effect, or another doubt; inactive means no such curve, though single readings can be large; an effect the other way counts as inactive or inconclusive.
SMILES,ClpP mod,TDP1 inh,DT40 TDP1 CPT,DT40 TDP1 no CPT
COc1ccc(C2C3=C(Nc4ncnn42)c2ccccc2CCC3)cc1 (stereo not given),.,.,.,.
COc1cccc(C2c3c(ncn(-c4ccccc4C#N)c3=N)Oc3ccc4ccccc4c32)c1 (stereo not given),/,.,/,/
CCOC(=O)N1CCN(C(=O)c2ccc(Cl)nc2)CC1,/,.,.,.
CC1CCN(C(=O)C2CCN(C(=O)c3cc4sccc4n3Cc3ccc(F)cc3)CC2)CC1,.,.,20.6µM,18.4µM
CCN(CC(=O)Nc1cccc(S(=O)(=O)N2CCCC2)c1)CC(=O)Nc1ccccc1OC,/,.,.,?
COc1cc(/C=C2\CC/C(=C\c3ccc(OCCO)c(OC)c3)C2=O)ccc1OCCO,/,.,?,23.1µM
COc1ccc(NC(=O)CS(=O)CC(=O)N2CCN(C3CCCC3)CC2)cc1 (stereo not given),/,.,.,.
Cc1cc(C)c(NC(=O)CSc2n[nH]c(-c3ccccc3Cl)n2)c(C)c1,.,.,?,6.51µM
Cc1ccc(N(Cc2cccs2)C(=O)c2ccc(OC(C)C)cc2)cc1,.,.,21µM,?
Cc1sc2ncnc(NCc3ccccc3)c2c1C,.,.,13µM,15µM
COc1cccc(CN(C)C(=O)c2cccc(S(=O)(=O)N3CCN(c4ccc(F)cc4)CC3)c2)c1OC,/,.,20.6µM,13µM
CCOc1ccc(NC(=O)CCC(=O)NNC(=O)COc2ccccc2C)cc1,/,.,.,.
COc1ccc(NCc2nn(CC(=O)c3ccc(Br)cc3)c3[n+]2CCCCC3)cc1,.,.,?,16.4µM
Cc1cccc(/C=C(\C(=O)O)c2ccc(S(=O)(=O)N3CCCC3)s2)c1,.,11µM,.,.
COc1ccc(-c2sc3cc4c(cc3c2-c2ccc(OCCN3CCOCC3)cc2)OCO4)cc1,?,.,?,?
COC(=O)c1c(C)[nH]c(C(=O)OCC(=O)c2c(N)n(CC(C)C)c(=O)n(C)c2=O)c1C,/,.,?,15µM
O=C(NCCN1CCCC1)c1ccc2c(=O)n(CCc3ccccc3)c(=O)[nH]c2c1,?,.,18.4µM,29.1µM
O=C(C1CCN(Cc2cc(Cl)ccc2O)CC1)N1CCN(Cc2ccccc2)CC1,.,.,?,21µM
Cc1ccc(NC(=O)CSc2nc3ccccc3n2CC(=O)N2CCC(C)CC2)cc1C,.,.,?,18µM
COc1cc(=O)n2c(c1C(=O)NC(C)c1ccco1)CCN(Cc1cc3ccccc3o1)CC2 (stereo not given),/,/,.[9.04 µM],.
COc1cc(OC)c(N(C)C(=O)c2cn(C3CCCC3)c(=O)c3c2c2ccccc2n3C)cc1Cl,.,.,10µM,8.2µM
CC(C)(C)OC(=O)N1CCC(C(=O)Nc2cccc(C(=O)NCCCc3ccccc3)c2)CC1,.,/,15µM,21µM
CCCOc1ccc(-c2nnc(-c3cccs3)o2)cc1,10µM,.,.,.
CC(C)c1ccc2occ(CC(=O)Nc3cccc(C(F)(F)F)c3)c2c1,.,.,?,29µM
Cc1cccc(C)c1OCc1nc2ccccc2c(=O)n1/N=C/c1c[nH]c2ccccc12,.,.,21µM,?
SMILES,ClpP mod,TDP1 inh,DT40 TDP1 CPT,DT40 TDP1 no CPT
NCCCC[C@H]1CNC(=S)N1CCCCC1CCCCC1,.,.,9.2µM,7.3µM
Cc1cc(C)c2c(n1)nn1c(C)c(CCC(=O)Nc3cccc(C)c3C)c(C)nc21,.,.,7.3µM,7.3µM
COc1cccc(NC(=O)CN(C)C(=O)c2cc(C)oc2C)c1,.,.,.,.
COc1ccc(CN2CCNC(=O)C2CC(=O)N(C)CCCN2CCOCC2)cc1C (stereo not given),.,.,.,.
O=C(NC1(C(F)(F)F)N=C(c2ccccc2)NC1=O)c1ccccc1F (stereo not given),.,.,.,.
O=C(NC1CCCCC1)C(c1cccnc1)N(CCc1ccccc1)C(=O)Cc1cccs1 (stereo not given),.,.,?,10µM
COC(=O)c1cc2oc3ccccc3c2n1CC(=O)Nc1ccc(C)cc1Cl,.,.,.,.
Cc1cccc(-c2noc(CNC(=O)Nc3ccc(F)cc3)n2)c1,.,.,.,.
C[C@@H](c1ccccc1)N1C(=O)[C@H]2[C@H]3[C@H](O)[C@H](O)C/C(=N/OCc4ccccc4)[C@H]3CC[C@@H]2C1=O,/,.[21 µM],/,/
COc1ccc(S(=O)(=O)N(Cc2nc(-c3cccc(C)c3)no2)C2CCCCC2)cc1,.,.,15µM,?
Cc1cc(C)c2cc(CN(Cc3ccc4c(c3)OCO4)Cc3nnnn3Cc3ccco3)c(=O)[nH]c2c1,.,.,?,?
COc1ccc(/C=C/C(=O)N(C)CC(=O)Nc2cccc(F)c2)cc1S(=O)(=O)N1CCCCC1,.,.,18.4µM,16.4µM
O=C(NCCCN1CCN(c2ccccc2F)CC1)C1CCN(S(=O)(=O)c2cccs2)CC1,.,.,13µM,?
CCN(c1ccccc1)c1nc(Cl)nc2c1cnn2C,/,/,?,13µM
C[C@@H]1CN([C@H](C)CO)C(=O)CCCn2nncc2CO[C@@H]1CN(C)C(=O)c1ccccc1,.,/,.,.
Cc1ccc(S(=O)(=O)N2CCOCC2)cc1NC(=O)COc1ccc2c(C)cc(=O)oc2c1,32µM,.,?,?
CCC(=O)N1CCc2cc(S(=O)(=O)CCC(=O)Nc3cc(Cl)ccc3OC)ccc21,.,.,?,?
CCN(CCO)CC1CCCC2CCCCC21 (stereo not given),.,/,.,.
Cc1cc(=O)[nH]c(NN=Cc2cc(Br)ccc2O)n1,.,/,2.6µM,2.9µM
CCCC(=O)Nc1ccc2c(c1)c1ccccc1n2CC,?,.,?,?
C=CCN(CC=C)C(=O)c1ccc(OC2CCN(S(=O)(=O)N(C)C)CC2)cc1,.,.,.,?
CCOC(=O)CCn1c(=O)c2cccn2c2cccnc21,.,.,.,.
COc1ccc(-c2nc(-c3ccccn3)no2)cc1,.,.,15µM,?
O=C(CSc1ccncc1)Nc1ccc2ccccc2c1,/,.,.,.
COc1cccc(N2C(=O)C3C(C2=O)C3(c2ccccc2)c2ccccc2)c1 (stereo not given),/,.,.,?
SMILES,ClpP mod,TDP1 inh,DT40 TDP1 CPT,DT40 TDP1 no CPT
Oc1ccc(Cl)cc1N=Nc1ccccc1,.,.,.,.
Cc1cc(C)n(-c2cccc(CN(C)Cc3nc(-c4cnccn4)no3)c2)n1,.,.,.,.
Oc1ccccc1-c1nnc(COc2ccccc2)o1,.,.,?,.
Cn1c(SCc2ccc(C#N)cc2)nnc1-c1ccncc1,.,/,.,.
CCN(CC(=O)NCc1cccs1)C(=O)c1ccc(S(=O)(=O)Nc2ccccc2Cl)cc1,.,.,.,.
COc1ccc(N2CCc3c(C)nc4c(OC)cccc4c32)cc1,.,.,4.6µM,2.9µM

# Bioassay records: PubChem BioAssay, National Center for Advancing Translational Sciences (NCATS)
